# Laboratory results from PubChem BioAssay.
# Inconclusive results are not listed. The source made the active and inactive calls.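 The calls were made as follows, unless noted: active = normalized viability below 100% at a tested concentration; inactive = the rest.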
# Legend:
# [1] = growth inhibition of DIPG glioma cells, dose response, cell-based, SU-DIPG-XVII, MIPE5.0, CellTiter-Glo, qHTS (AID 1347060; cut-off not given, nearly all actives have AC50 up to about 26 µM;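 also: cells exposed to compound for 48 hours before viability readout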); settings: SU-DIPG-XVII viability, CellTiter-Glo ATP luminescence
# [2] = growth inhibition of DIPG glioma cells, dose response, cell-based, SU-DIPG-XIII, MIPE4.0, CellTiter-Glo, qHTS (AID 1347061; cut-off not given, nearly all actives have AC50 up to about 37 µM;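 also: cells exposed to compound for 48 hours before readout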); settings: SU-DIPG-XIII viability, CellTiter-Glo ATP luminescence
# [3] = growth inhibition of DIPG glioma cells, dose response, cell-based, JHH-DIPG-1, MIPE4.0, CellTiter-Glo, qHTS (AID 1347062; cut-off not given, nearly all actives have AC50 up to about 27 µM;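 also: cells exposed to compound for two days before readout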); settings: JHH-DIPG-1 viability, CellTiter-Glo ATP luminescence
# [4] = growth inhibition of DIPG glioma cells, dose response, cell-based, SU-DIPG-IV, MIPE4.0, CellTiter-Glo, qHTS (AID 1347063; cut-off not given, nearly all actives have AC50 up to about 30 µM;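 also: compound exposure lasted 48 hours before the viability readout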); settings: SU-DIPG-IV viability, CellTiter-Glo ATP luminescence
# [5] = growth inhibition of DIPG glioma cells, dose response, cell-based, SU-DIPG-XIII, MIPE5.0, CellTiter-Glo, qHTS (AID 1347064; cut-off not given, nearly all actives have AC50 up to about 23 µM;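 also: cells exposed to compound for 48 hours before the viability read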); settings: SU-DIPG-XIII viability, CellTiter-Glo ATP luminescence
# [6] = viability loss in pontine glioma line – cell-based, SU-DIPG-XXV, MIPE5.0, CellTiter-Glo, qHTS, dose response (AID 1347065; cut-off not given, nearly all actives have AC50 up to about 26 µM;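 also: cells exposed to compound for 48 hours before ATP readout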); settings: CellTiter-Glo ATP luminescence
# [7] = JHH-DIPG-1 glioma cell viability, MIPE5.0 library, CellTiter-Glo luminescence, qHTS (AID 1347067; cut-off not given, nearly all actives have AC50 up to about 26 µM;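 also: cells exposed to compound for 48 hours before readout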); settings: JHH-DIPG-1 glioma viability, CellTiter-Glo ATP luminescence
# [8] = SU-DIPG-XXV glioma cell viability, MIPE5.0 library, qHTS (AID 1347068; cut-off not given, nearly all actives have IC50 up to about 30 µM;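 also: cells exposed to compound for 48 hours before viability readout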)
# [9] = modifiers of HSF1 nuclear foci, imaging, Selleck Cancer Library (AID 1347162; in the data active = plate-normalised HSF1 focus index below about 0.46); settings: human cells, at 10 µM; SSMD: measured here: HSF1 foci SSMD mean; cell count: measured here: cell number; plate-normalised HSF1 focus index: stronger effect = lower value
# [10] = ovarian cancer cell viability with rucaparib, profiling panel, oncology-focused library, rucaparib conditional (AID 1508598); settings: patient-derived ovarian cancer cells, CellTiter-Glo viability, 144 h, stronger effect = lower value
# [11] = LFS_MB_P medulloblastoma growth inhibition, cell-based, chromothripsis tumors, cisplatin or BGB combos (AID 1671449; in the data active = inhibition above about 80%;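 also: cells exposed for 96 hours; 0% = vehicle DMSO and 100% = killing by high DMSO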); settings: LFS_MB_P medulloblastoma cells
# [12] = HDN33 neuroblastoma growth inhibition, cell-based, chromothripsis tumors, cisplatin or BGB combos (AID 1671450; in the data active = inhibition above about 80%;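 also: cells exposed to compound for four days; 0% = vehicle DMSO and 100% = cell killing by high DMSO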); settings: HDN33 neuroblastoma cells, stronger effect = higher value
# [13] = ICB984 medulloblastoma cell growth inhibition, synergistic combos for chromothripsis tumors, cisplatin or BGB combos (AID 1671451; call rule not given here;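 also: cells exposed for 96 hours before readout; 0% = vehicle DMSO and 100% = killing by high DMSO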); settings: ICB984 medulloblastoma cells, drug combinations, stronger effect = higher value
# [14] = HTB85 osteosarcoma cell growth inhibition, synergistic combos for chromothripsis tumors, BGB or cisplatin IC20 combos (AID 1671453; in the data active = inhibition above about 80%;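 also: cells exposed for 96 hours before readout; 0% = vehicle DMSO and 100% = high DMSO killing control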); settings: HTB85 osteosarcoma cells, drug combinations, stronger effect = higher value
# [15] = MDA-MB-436 breast carcinoma cell growth inhibition, synergistic combos for chromothripsis tumors, BGB or cisplatin combos (AID 1671458; call rule not given here;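 also: cells exposed for 96 hours; 0% = vehicle DMSO and 100% = killing by high DMSO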); settings: MDA-MB-436 breast carcinoma growth inhibition, drug combinations, stronger effect = higher value
# [16] = growth inhibition of BT084 medulloblastoma cells, cell-based, ICGC_MB145, cisplatin and BGB IC40 combos (AID 1671461; in the data active = inhibition above about 80%;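 also: cells exposed to drugs for 96 hours; 0% = vehicle DMSO and 100% = high DMSO full killing control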); settings: drug combinations, stronger effect = higher value
# [17] = growth inhibition of RCMB18 medulloblastoma cells, cell-based, cisplatin and BGB IC40 combos (AID 1671462; in the data active = inhibition above about 80%;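 also: cells exposed to compound for four days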); settings: stronger effect = higher value
smiles,measurement,setting,value
CCCCc1nc2cc(/C=C/C(=O)NO)ccc2n1CCN(CC)CC,AC50,[1],1.66 µM (active)
same,AC50,[2],14.8 µM (active)
same,AC50,[3],0.296 µM (active)
same,AC50,[4],0.0148 µM (active)
same,AC50,[5],1.32 µM (active)
same,AC50,[6],0.332 µM (active)
same,AC50,[7],1.05 µM (active)
same,IC50,[8],13.2 µM (active)
same,SSMD,[9],-1.52
same,cell count,[9],7710
same,plate-normalised HSF1 focus index,[9],0.904 (inactive)
same,viability,"[10]; at 0.000305 µM, OCI-C5x cells, with rucaparib 10 µM, 100% = cells with rucaparib alone",109% (inactive)
same,viability,"[10]; at 0.000305 µM, OCI-C5x cells, without rucaparib",111% (inactive)
same,viability,"[10]; at 0.000305 µM, OCI-P5x cells, with rucaparib 20 µM, 100% = cells with rucaparib alone",93.3% (active)
same,viability,"[10]; at 0.000305 µM, OCI-P5x cells, without rucaparib",99.3% (active)
same,viability,"[10]; at 0.00122 µM, OCI-C5x cells, with rucaparib 10 µM, 100% = cells with rucaparib alone",115% (inactive)
same,viability,"[10]; at 0.00122 µM, OCI-C5x cells, without rucaparib",116% (inactive)
same,viability,"[10]; at 0.00122 µM, OCI-P5x cells, with rucaparib 20 µM, 100% = cells with rucaparib alone",98.6% (active)
same,viability,"[10]; at 0.00122 µM, OCI-P5x cells, without rucaparib",104% (inactive)
same,viability,"[10]; at 0.00488 µM, OCI-C5x cells, with rucaparib 10 µM, 100% = cells with rucaparib alone",117% (inactive)
same,viability,"[10]; at 0.00488 µM, OCI-C5x cells, without rucaparib",117% (inactive)
same,viability,"[10]; at 0.00488 µM, OCI-P5x cells, with rucaparib 20 µM, 100% = cells with rucaparib alone",95.5% (active)
same,viability,"[10]; at 0.00488 µM, OCI-P5x cells, without rucaparib",107% (inactive)
same,viability,"[10]; at 0.0195 µM, OCI-C5x cells, with rucaparib 10 µM, 100% = cells with rucaparib alone",110% (inactive)
same,viability,"[10]; at 0.0195 µM, OCI-C5x cells, without rucaparib",117% (inactive)
same,viability,"[10]; at 0.0195 µM, OCI-P5x cells, with rucaparib 20 µM, 100% = cells with rucaparib alone",93.4% (active)
same,viability,"[10]; at 0.0195 µM, OCI-P5x cells, without rucaparib",104% (inactive)
same,viability,"[10]; at 0.0781 µM, OCI-C5x cells, with rucaparib 10 µM, 100% = cells with rucaparib alone",96.7% (active)
same,viability,"[10]; at 0.0781 µM, OCI-C5x cells, without rucaparib",123% (inactive)
same,viability,"[10]; at 0.0781 µM, OCI-P5x cells, with rucaparib 20 µM, 100% = cells with rucaparib alone",88.6% (active)
same,viability,"[10]; at 0.0781 µM, OCI-P5x cells, without rucaparib",95.7% (active)
same,viability,"[10]; at 0.313 µM, OCI-C5x cells, with rucaparib 10 µM, 100% = cells with rucaparib alone",92.4% (active)
same,viability,"[10]; at 0.313 µM, OCI-C5x cells, without rucaparib",91.7% (active)
same,viability,"[10]; at 0.313 µM, OCI-P5x cells, with rucaparib 20 µM, 100% = cells with rucaparib alone",68.3% (active)
same,viability,"[10]; at 0.313 µM, OCI-P5x cells, without rucaparib",76.5% (active)
same,viability,"[10]; at 1.25 µM, OCI-C5x cells, with rucaparib 10 µM, 100% = cells with rucaparib alone",28.3% (active)
same,viability,"[10]; at 1.25 µM, OCI-C5x cells, without rucaparib",21.2% (active)
same,viability,"[10]; at 1.25 µM, OCI-P5x cells, with rucaparib 20 µM, 100% = cells with rucaparib alone",26.6% (active)
same,viability,"[10]; at 1.25 µM, OCI-P5x cells, without rucaparib",43.4% (active)
same,viability,"[10]; at 5 µM, OCI-C5x cells, with rucaparib 10 µM, 100% = cells with rucaparib alone",4.57% (active)
same,viability,"[10]; at 5 µM, OCI-C5x cells, without rucaparib",5.34% (active)
same,viability,"[10]; at 5 µM, OCI-P5x cells, with rucaparib 20 µM, 100% = cells with rucaparib alone",1.32% (active)
same,viability,"[10]; at 5 µM, OCI-P5x cells, without rucaparib",2.31% (active)
same,inhibition,"[11]; at 0.5 µM, stronger effect = higher value",-27.6% (inactive)
same,inhibition,"[11]; measured here: combination with BGB IC20, at 0.005 µM",-13.5%
same,inhibition,"[11]; measured here: combination with BGB IC40, at 0.005 µM",75.4%
same,inhibition,"[11]; measured here: combination with BGB IC40, at 0.05 µM",-21.7%
same,inhibition,"[11]; measured here: combination with cisplatin, at 0.5 µM, stronger effect = higher value",-26%
same,inhibition,"[11]; measured here: combination with cisplatin, at 5 µM, stronger effect = higher value",104%
same,inhibition,"[12]; BGB combo, at 5 µM",99.5%
same,inhibition,[12]; at 0.5 µM,64.3% (inactive)
same,inhibition,"[12]; cisplatin combo, at 5 µM",99.9%
same,inhibition,"[12]; measured here: with BGB IC20 combination, at 0.5 µM",57.9%
same,inhibition,"[12]; measured here: with cisplatin IC20 combination, at 0.5 µM",71.1%
same,inhibition,"[12]; single agent, at 5 µM",99.8%
same,inhibition,"[13]; BGB IC20 combo, at 0.005 µM",7.49%
same,inhibition,"[13]; BGB IC40 combo, at 0.005 µM",-8.13%
same,inhibition,"[13]; BGB IC40 combo, at 0.05 µM",90.2%
same,inhibition,[13]; at 0.5 µM,-30.3% (inactive)
same,inhibition,"[13]; cisplatin combo, at 0.05 µM",90.2%
same,inhibition,"[13]; cisplatin combo, at 0.5 µM",-38.4%
same,inhibition,"[13]; cisplatin combo, at 5 µM",-16.6%
same,inhibition,"[13]; measured here: 5 uM single agent, at 5 µM",-44.4%
same,inhibition,[14]; at 0.5 µM,60.4% (inactive)
same,inhibition,"[14]; measured here: with BGB IC20, at 0.5 µM",56%
same,inhibition,"[14]; measured here: with BGB IC20, at 5 µM",99.8%
same,inhibition,"[14]; measured here: with cisplatin IC20, at 0.5 µM",61.5%
same,inhibition,"[14]; measured here: with cisplatin IC20, at 5 µM",99.9%
same,inhibition,"[14]; single agent, at 5 µM",99.7%
same,inhibition,[15]; at 0.5 µM,23.8% (inactive)
same,inhibition,"[15]; measured here: BGB combination, at 0.5 µM",18.7%
same,inhibition,"[15]; measured here: BGB combination, at 5 µM",52.6%
same,inhibition,"[15]; measured here: cisplatin combination, at 0.5 µM",13.3%
same,inhibition,"[15]; measured here: cisplatin combination, at 5 µM",61.6%
same,inhibition,[16]; at 0.5 µM,51.2% (inactive)
same,inhibition,"[16]; cisplatin combination, at 0.5 µM",62.4%
same,inhibition,"[16]; cisplatin combination, at 5 µM",101%
same,inhibition,"[16]; measured here: BGB IC40 combination 0.05 uM, at 0.05 µM",-12.4%
same,inhibition,"[16]; single agent, at 5 µM",107%
same,inhibition,[17]; at 0.5 µM,35.2% (inactive)
same,inhibition,"[17]; cisplatin combo, at 5 µM",93.7%
same,inhibition,"[17]; measured here: BGB IC40 combination, at 0.05 µM",11.4%
same,inhibition,"[17]; measured here: combination with cisplatin, at 0.5 µM",47.6%
same,inhibition,"[17]; single agent, at 5 µM",89.4%
